“And” between values parts separate entries of the source, which are not always exact repeats. Equal entries are not always repeated. Among all 5,500 compounds or so, about 2,000 (36%) were called active. Roughly 18% stayed inconclusive and do not appear here. Rule as the data show it: active = normalized growth mostly below about 0.91 (no sharp cut-off); inconclusive = no clear call, values can overlap the other calls; inactive = mostly above about 0.92. Some of the results follow.
Test: chemical genetic growth profiling, strain panel (AID 1159580);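 also: tested at 20 µM; growth read once vehicle control cultures reached saturation at 30 °C; 1 = growth at the plate median or of vehicle wells; lower values mean less growth of the strain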
Conditions: growth OD

Measured: normalized growth

N[C@@H](C(=O)N[C@@H]1C(=O)N2C(C(=O)O)=C(Cl)CS[C@H]12)c1ccccc1
active: S. cerevisiae deletion strains, locus YPL241C, strain CIN2, hits give low values 1.09 [resistant]
inactive: S. cerevisiae deletion strains, locus YAL013W, strain DEP1, hits give low values 1.01 | S. cerevisiae deletion strains, locus YBR021W, strain FUR4, hits give low values 1 | S. cerevisiae deletion strains, locus YBR229C, strain ROT2, hits give low values 1.02 | S. cerevisiae deletion strains, locus YCL029C, strain bik1, hits give low values 1.03 | S. cerevisiae deletion strains, locus YDL035C, strain GPR1, hits give low values 1.01 | S. cerevisiae deletion strains, locus YDL074C, strain BRE1, hits give low values 1.02 | S. cerevisiae deletion strains, locus YDL101C, strain DUN1, hits give low values 1.01 | S. cerevisiae deletion strains, locus YDL134C, strain PPH21, hits give low values 1.01 | S. cerevisiae deletion strains, locus YDL185W, strain tfp1, hits give low values 1.02 | S. cerevisiae deletion strains, locus YDL192W, strain arf1, hits give low values 1.02 | S. cerevisiae deletion strains, locus YDR101C, strain arx1, hits give low values 1.01 | S. cerevisiae deletion strains, locus YDR150W, strain NUM1, hits give low values 1.01 | S. cerevisiae deletion strains, locus YDR162C, strain NBP2, hits give low values 1.02 | S. cerevisiae deletion strains, locus YDR318W, strain mcm21, hits give low values 1.02 | S. cerevisiae deletion strains, locus YDR388W, hits give low values 1.02 | S. cerevisiae deletion strains, locus YDR502C, strain sam2, hits give low values 1.02 | S. cerevisiae deletion strains, locus YEL061C, strain CIN8, hits give low values 1.01 | S. cerevisiae deletion strains, locus YER110C, hits give low values 1.03 | S. cerevisiae deletion strains, locus YER155C, strain BEM2, hits give low values 1 | S. cerevisiae deletion strains, locus YER167W, strain BCK2, hits give low values 1.01 | S. cerevisiae deletion strains, locus YGL078C, strain dbp3, hits give low values 1.02 | S. cerevisiae deletion strains, locus YGL086W, strain mad1, hits give low values 1.01 | S. cerevisiae deletion strains, locus YGL248W, strain PDE1, hits give low values 1.02 | S. cerevisiae deletion strains, locus YGR078C, strain PAC10, hits give low values 1.01 | S. cerevisiae deletion strains, locus YGR135W, strain pre9, hits give low values 1.01 | S. cerevisiae deletion strains, locus YGR229C, strain SMI1, hits give low values 1.01 | S. cerevisiae deletion strains, locus YGR252W, strain gcn5, hits give low values 1.04 | S. cerevisiae deletion strains, locus YHR030C, strain SLT2, hits give low values 1.01 and 0.982 | S. cerevisiae deletion strains, locus YHR079C, strain IRE1 (second series), hits give low values 1.02 | S. cerevisiae deletion strains, locus YHR079C, strain IRE1, hits give low values 0.976 | S. cerevisiae deletion strains, locus YHR094C, strain hxt1, hits give low values 1.02 | S. cerevisiae deletion strains, locus YHR129C, strain ARP1, hits give low values 1.01 | S. cerevisiae deletion strains, locus YHR200W, strain rpn10, hits give low values 1.03 | S. cerevisiae deletion strains, locus YIL066C, strain RNR3, hits give low values 1.03 | S. cerevisiae deletion strains, locus YIL073C, strain SPO22, hits give low values 1.08 | S. cerevisiae deletion strains, locus YIL125W, strain kgd1, hits give low values 1.02 | S. cerevisiae deletion strains, locus YIR030C, strain dcg1, hits give low values 1.03 | S. cerevisiae deletion strains, locus YJL095W, strain BCK1, hits give low values 1.01 and 0.976 | S. cerevisiae deletion strains, locus YJL134W, strain LCB3, hits give low values 1.01 | S. cerevisiae deletion strains, locus YJL168C, strain set2, hits give low values 1.02 | S. cerevisiae deletion strains, locus YJL187C, strain SWE1 (second series), hits give low values 1.02 | S. cerevisiae deletion strains, locus YJR043C, strain POL32, hits give low values 1.01 | S. cerevisiae deletion strains, locus YJR066W, strain TOR1, hits give low values 0.928 | S. cerevisiae deletion strains, locus YJR075W, strain HOC1, hits give low values 0.999 | S. cerevisiae deletion strains, locus YKL009W, strain mrt4, hits give low values 1.02 | S. cerevisiae deletion strains, locus YKL068W, hits give low values 1.03 | S. cerevisiae deletion strains, locus YKL085W, strain MDH1 (second series), hits give low values 1.02 | S. cerevisiae deletion strains, locus YKL085W, strain MDH1, hits give low values 1.02 | S. cerevisiae deletion strains, locus YKL190W, strain CNB1, hits give low values 1.01 | S. cerevisiae deletion strains, locus YKR001C, strain vps1, hits give low values 1.02 | S. cerevisiae deletion strains, locus YLR039C, strain RIC1, hits give low values 1.05 | S. cerevisiae deletion strains, locus YLR058C, strain SHM2, hits give low values 1.01 | S. cerevisiae deletion strains, locus YLR102C, strain apc9, hits give low values 1.03 | S. cerevisiae deletion strains, locus YLR113W, strain HOG1, hits give low values 1 | S. cerevisiae deletion strains, locus YLR262C, strain YPT6, hits give low values 1.04 | S. cerevisiae deletion strains, locus YLR268W, strain sec22, hits give low values 1.02 | S. cerevisiae deletion strains, locus YLR330W, strain CHS5, hits give low values 1.01 | S. cerevisiae deletion strains, locus YLR342W, strain FKS1 (second series), hits give low values 0.986 | S. cerevisiae deletion strains, locus YLR371W, strain rom2, hits give low values 1.01 | S. cerevisiae deletion strains, locus YLR418C, strain cdc73, hits give low values 1.03 | S. cerevisiae deletion strains, locus YML016C, strain PPZ1, hits give low values 1.01 | S. cerevisiae deletion strains, locus YML032C, strain rad52, hits give low values 1.02 | S. cerevisiae deletion strains, locus YML124C, strain tub3, hits give low values 1.02 | S. cerevisiae deletion strains, locus YMR078C, strain ctf18, hits give low values 1.04 | S. cerevisiae deletion strains, locus YMR223W, strain ubp8, hits give low values 1.02 | S. cerevisiae deletion strains, locus YMR263W, strain SAP30, hits give low values 1.01 | S. cerevisiae deletion strains, locus YMR307W, strain GAS1, hits give low values 1.05 | S. cerevisiae deletion strains, locus YNL067W, strain RPL9B, hits give low values 1.01 | S. cerevisiae deletion strains, locus YNL128W, strain TEP1, hits give low values 0.998 | S. cerevisiae deletion strains, locus YNL153C, strain GIM3, hits give low values 1.01 | S. cerevisiae deletion strains, locus YNL183C, strain NPR1, hits give low values 0.932 | S. cerevisiae deletion strains, locus YNL233W, strain BNI4, hits give low values 1.01 | S. cerevisiae deletion strains, locus YNL250W, strain rad50, hits give low values 1.01 | S. cerevisiae deletion strains, locus YNL271C, strain bni1, hits give low values 1.02 | S. cerevisiae deletion strains, locus YNL298W, strain CLA4, hits give low values 1.03 | S. cerevisiae deletion strains, locus YNL307C, strain MCK1, hits give low values 1.02 | S. cerevisiae deletion strains, locus YNL322C, strain KRE1, hits give low values 1.01 | S. cerevisiae deletion strains, locus YNR052C, strain pop2, hits give low values 1.02 | S. cerevisiae deletion strains, locus YOL006C, strain TOP1, hits give low values 1.02 | S. cerevisiae deletion strains, locus YOL012C, strain htz1 1.44 | S. cerevisiae deletion strains, locus YOL147C, strain pex11, hits give low values 1.02 | S. cerevisiae deletion strains, locus YOR061W, strain CKA2, hits give low values 1 | S. cerevisiae deletion strains, locus YOR069W, strain VPS5, hits give low values 0.999 | S. cerevisiae deletion strains, locus YOR136W, strain idh2, hits give low values 1.02 | S. cerevisiae deletion strains, locus YOR144C, strain elg1, hits give low values 1.02 | S. cerevisiae deletion strains, locus YOR184W, strain ser1, hits give low values 1.02 | S. cerevisiae deletion strains, locus YOR231W, strain MKK1, hits give low values 0.987 | S. cerevisiae deletion strains, locus YOR316C, strain cot1, hits give low values 1.02 | S. cerevisiae deletion strains, locus YPL055C, strain LGE1, hits give low values 1 | S. cerevisiae deletion strains, locus YPL256C, strain CLN2, hits give low values 0.971 | S. cerevisiae deletion strains, locus YPR119W, strain clb2, hits give low values 1.03 | S. cerevisiae deletion strains, locus YPR141C, strain kar3, hits give low values 1.03 | S. cerevisiae deletion strains, locus YPR163C, strain tif3, hits give low values 1.02 | S. cerevisiae deletion strains, locus YPR167C, strain met16, hits give low values 1.02 | S. cerevisiae deletion strains, strain wtn01, hits give low values 1.02 | S. cerevisiae strains, strain wild type, hits give low values 1.01

From PubChem BioAssay AID1159580 (chemical genetic matrix, 2015)
